# HEK293 viab – cell viability loss counter-screen; HEK-293-SNCA-luc viability, GF-AFC fluorescence, 24 h; Potency, µM (top dose mostly 57.1 µM), without a hit: at the top dose activity change, negative = cytotoxicity, usual class: cytotoxic; 0.12% of 150,000 active; AID 1671193;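 also: potency is read from the fitted curve at half-maximal effect; 0% = DMSO-treated cells and -100% = medium-only wells without cells; nearly all actives have a fitted effect of over 30% in size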
#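 HEK-293-SNCA-luc cells (1500/well) plated 24 h, then exposed 24 h to a dilution series; GF-AFC added 30 min at 37C, fluorescence 405/540 nm; normalised to medium-only and DMSO wells, Hill fit.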
# SNCA expr inh – inhibitors of alpha-synuclein (SNCA) gene expression. HEK-293 SNCA-luciferase knock-in, luminescence, 24 h. Potency, µM (highest dose often 57.2 µM), inactives show top-dose activity change, negative = inhibition, most hits filed as inhibitors. 0.17% of 140,000 active;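 also: potency is read from the fitted curve at half-maximal effect; plate controls were DMSO cells for no effect and cell-free wells for full effect; nearly all actives have a fitted effect of over 45% in size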
# GPT2 inhibitor – inhibitors of human GPT2 alanine aminotransferase; AID 1671188; Recombinant GPT2, coupled pyruvate oxidase/HRP Amplex Red fluorescence; 0.25% of 100,000 active; Potency, µM (highest dose often 57.7 µM), for the others: at the highest dose activity change, negative = inhibition, usual class: inhibitors; Q8TD30; also: potency is read from the fitted curve at half-maximal effect; nearly all actives have a fitted effect of over 60% in size
#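 Inhibition is scored from Amplex Red fluorescence generated when pyruvate oxidase and HRP act on pyruvate released by GPT2. Reactions contain 10ng/uL enzyme, 250uM a-KG and 2mM L-alanine and run 30 min at room temperature.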
# IP6K1 inhibitor – IP6K1 kinase inhibition | Q92551 | IP6K1 kinase, ADP-Glo luminescence, 2 h; hits give low values | activity change, % (series mostly up to about 58 µM) | 0.81% of 140,000 active | AID 1645851; in the data active = activity change below about -25%
# Target sequence (Q92551 whole entry, looked up): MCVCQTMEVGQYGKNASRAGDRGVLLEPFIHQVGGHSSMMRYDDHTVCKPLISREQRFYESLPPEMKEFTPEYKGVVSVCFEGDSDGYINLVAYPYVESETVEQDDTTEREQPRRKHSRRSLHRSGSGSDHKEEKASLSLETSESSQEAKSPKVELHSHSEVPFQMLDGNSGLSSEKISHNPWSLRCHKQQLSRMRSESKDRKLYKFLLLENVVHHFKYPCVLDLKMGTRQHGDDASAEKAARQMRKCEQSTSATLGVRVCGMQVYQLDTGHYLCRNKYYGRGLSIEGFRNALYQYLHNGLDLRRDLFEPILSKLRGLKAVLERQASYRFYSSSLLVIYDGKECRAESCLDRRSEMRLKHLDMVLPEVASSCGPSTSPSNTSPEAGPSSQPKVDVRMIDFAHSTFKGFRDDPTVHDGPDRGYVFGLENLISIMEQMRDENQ
#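 ADP-Glo luminescence measures ADP made by human IP6K1 during a 2 h RT reaction with ATP/IP6 (mix at 1.3 mM/130 uM); top library doses 57.5 and 19.1 uM final.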
# IP6K1 conf – human IP6K1 inhibition, confirmatory | shares compounds with IP6K1 inhibitor | AID 1645852 | Potency, µM (titrated, usually from 49 µM), for inactives: at the highest dose activity change, negative = inhibition, hits mostly inhibitors | 13% of 1,200 active | recombinant IP6K1 kinase, ADP-Glo luminescence, 2 h; also: potency is read from the fitted curve at half-maximal effect; nearly all actives have a fitted effect of over 65% in size
# An asterisk follows results filed as active; i = inactive; ? = inconclusive; . = not tested or not shown; ! = repeats disagree; [ ] = another dose, or the depositor's remark. Hits are enriched below; roughly 1% of the tested compounds scored in any of these assays. Unless noted, calls follow the shape of the dose curve; as a rule, active = well fitted curve in the direction sought with a large enough effect; inconclusive = small, poorly fitted or top-dose-only effect, or another doubt; inactive = no such curve, though single readings can be large; an effect the other way counts as inactive or inconclusive. Unless noted, % is scaled to controls: 0 for no effect and ±100 for the full control effect.
SMILES,HEK293 viab,SNCA expr inh,GPT2 inhibitor,IP6K1 inhibitor,IP6K1 conf
Cc1cccc(C)c1-n1c(=O)c2cnc(Nc3ccc(N4CCN(C)CC4)cc3)nc2n2c3ccccc3nc12,?,.,?,18,.
Fc1ccc(-c2nc(-c3c(F)cccc3F)[nH]c2-c2ccncc2)cc1,15%,.,3%,-12,.
Cc1cccc(C)c1N1C(C(=O)OC(C)(C)C)=C(O)c2ccccc2S1(=O)=O,.,.,.,3,.
CN(C)C(=O)c1cc(-c2ccc(Cl)cc2)cn1C,-7%,58%,-5%,-33*,?
Cc1ccc(-n2ncc(C(=O)Nc3ccc4c(c3)OCCO4)c2C2CCN(C(=O)OC(C)(C)C)CC2)cc1,?,-47%,.,-26*,11%
CCOC(=O)c1cnc2cc(Cl)c(OC)cc2c1Nc1ccc(Br)cc1C,-1%,-13%,.,1,.
COc1ccc(-c2ccc(C(=O)Nc3cccc(F)c3)c(Cl)c2)nn1,.,.,.,-2,.
Cc1ccc(S(=O)(=O)n2nc(C)c(S(=O)(=O)N3CCCCCC3)c2C)cc1C,-1%,25%,.,-27*,4%
N[C@@H](Cc1cc(I)c(O)c(I)c1)C(=O)O,-13%[23.9 µM],6%[25.6 µM],?,-62*,-20%
CCc1nnc(NS(=O)(=O)c2ccc(NC(=S)NC(=O)/C=C/c3ccc(F)cc3)cc2)s1,-6%,.,i,-29*,21µM*
CC1=C[C@@H](CNCc2ccccc2F)[C@H](C(C)C)C[C@H]1Cc1nc2c(C)cccc2[nH]1,?,?,2%[88.5 µM],0,.
Cc1ccc(/C=C/c2onc(C)c2S(=O)(=O)N2CCC(C(=O)N(CCC(C)C)Cc3ccco3)CC2)cc1,3%,9%,.,-38*,-9%
O=C(CS)Nc1ccccc1,?,32%[25.6 µM],-7%,-27*,?
NC(=O)Cc1c[nH]c2ncc(-c3cccc(CO)c3)cc12,3%[87.6 µM],-4%[87.6 µM],i,-27*,?
COc1cccc(CNC(=O)c2ccc3nnc(Cc4ccco4)n3c2)c1,12%[87.6 µM],20%[87.6 µM],3%[88.5 µM],-33*,?
COC(=O)CSc1nc2c(cnn2-c2ccc(F)cc2)c(=O)[nH]1,-6%,5%,.,-32*,?
Cc1ccc(NC(=O)Cn2c(=O)nc(-c3ccccc3F)c3cc(Cl)ccc32)c(Br)c1,-13%,9%,.,-3,.
Nc1ccc(O)c([N+](=O)[O-])c1,13%,153%,?,-28*,32µM*
Cc1ccc(NC(=O)c2nc(S(C)(=O)=O)ncc2N(Cc2ccco2)Cc2cccs2)cc1C,?,4%,.,-14,.
c1cc(NC2CCNCC2)nc(-c2cnc3ccccn23)c1,?,.,3%,-20,.
Nc1nc2c(s1)C(c1cccc(F)c1)CC(=O)N2 (centres undefined),0%,68%,?,-31*,?
C=CCOc1c(OC)ccc2c1CN(Cc1ccccc1)C(=O)CCN2CC(O)Cc1ccccc1 (centres undefined),.,.,.,-4,.
CCN(c1ccccc1)c1nnc(NC(=O)Nc2cccc(Cl)c2C)s1,3%,-12%,.,-102*,-22%
O=C(Nc1ccc(Br)cc1F)N1CCC(CN2CCCC2)CC1,5%,19%,.,36,.
Cc1ccc2c(c1)cc1c(=O)n(Cc3ccc(Cl)cc3)nc(C)n12,13%,9%,.,-7,.
SMILES,HEK293 viab,SNCA expr inh,GPT2 inhibitor,IP6K1 inhibitor,IP6K1 conf
CC(C)NC(=O)N1CCN(c2nccc(Nc3ccccc3F)n2)CC1,-5%[12.5 µM],-11%,i,-2,.
c1ccc(CN2CCNc3cc(-c4ccncc4)ncc3C2)cc1,-10%[87.6 µM],-15%[87.6 µM],?,-15,.
COCc1cc(C)nc2sc3c(c12)NC(c1ccccc1C(=O)O)N(c1ccc(OC)cc1)C3=O (centres undefined),18%,82%,.,-31*,-2%
O=C(NCCc1ccccc1)c1ccc2nc(N3CCCCC3)sc2c1,14%,181%,.,-31*,-18%
CCC(C(=O)N1CCN(c2ccccc2)CC1)n1nc(C)n2c(cc3sccc32)c1=O (centres undefined),-16%,-5%,.,-8,.
N#Cc1ccc(CN2CCC3(COc4ccccc4C(=O)N3)C2)cc1 (centres undefined),11%[87.6 µM],-12%[87.6 µM],-4%[88.5 µM],17,.
Cc1ccc(/C=C/c2nc3ccccc3[nH]2)cc1,-6%,-93%,.,-41*,10µM*
CN1CCN(CCNC(=O)c2ccc(-c3ccc(N4CCCCCC4)nc3)cc2)CC1,-17%,23%,i,2,.
COc1ccc(CNCc2c(C(=O)O)n(Cc3ccc(F)cc3)c3cc(C)ccc23)cc1OC,-12%,35%,.,10,.
COc1ccc(N2CCN(S(=O)(=O)CCNC(=O)Cc3ccc(-c4ccccc4)cc3)CC2)cc1,23%,30%,.,-27*,.
CCCCOc1ccc(S(=O)(=O)n2nc(C)c(S(=O)(=O)N3CCC(C)CC3)c2C)cc1,-1%,4%,.,-26*,-6%
O=C(NCCc1nc(-c2ccccc2)cs1)c1ccc2nccn2c1,?,-11%,i,-41*,?
COc1ccccc1OC1(C(=O)O)CCN(Cc2cnn(C)c2C)CC1,?,47%,0%[11.5 µM],-29*,-3%
O=C(NCc1cccc(Cl)c1)c1cc2c(s1)-c1ccccc1OC2,13%,-9%,.,-26*,-14%
COc1ccc(Nc2cc3c(cn2)CN(Cc2ccncc2)CCN3)cn1,-11%[87.6 µM],-23%[87.6 µM],5%[88.5 µM],-9,.
Cc1ccc(S(=O)(=O)c2cnc(SCC(=O)Nc3ccc4c(c3)OCCO4)[nH]c2=O)cc1,-4%,20%,.,-30*,?
Cc1cc(C)cc(NS(=O)(=O)c2ccc3[nH]cc(C(=O)N(C)Cc4ccccc4)c(=O)c3c2)c1,-10%,?,.,-26*,-2%
O=C(Nc1ccccc1C(F)(F)F)n1ncc2cc(Cl)ccc21,-2%,12%,.,-8,.
O=C(c1ccccc1OC(F)(F)F)N1C[C@@H](CO)[C@@H]2Oc3c(F)cccc3[C@@H]21,.,.,.,8,.
O=C(Nc1cccc(F)c1)C1CCCN(Cc2cccc(-c3ccc(F)cc3F)c2)C1 (centres undefined),-11%,11%,-2%,-6,.
CC(C)C(=O)Nc1cccc(NC2=NS(=O)(=O)c3ccccc32)c1,-1%,2%,.,18,.
COc1ccc(C(C)NC(=O)CN(c2cc(OC)ccc2OC)S(=O)(=O)c2ccccc2)cc1 (centres undefined),2%,-10%,.,-8,.
Cc1ccc(NC(=O)Cn2ncn3c(cc4ccccc43)c2=O)cc1C,-8%,4%,.,-28*,-7%
Cc1ccc(Cn2c(Cc3ccccc3)nc3ccccc32)cc1,3%,-22%,.,-27*,-18%
COc1ccc(NC(=O)CC2C(=O)N(c3ccccc3)C(=O)N2CCc2sccc2C)cc1 (centres undefined),-12%,71%,.,-33*,-12%
COc1ccccc1N1CCN(C2CCCN(Cc3cccc(C)n3)C2)CC1 (centres undefined),-1%,7%,-26%,7,.
